Measurements: PubChem BioAssay AID720706 (Broad Institute, 2013)
Among all 350,000 compounds or so, about 5,500 (1.6%) were called active.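 Rule for the calls: active = significant combined selectivity score with lowered wild-type GFP, culture density cut under 30%, mutant RFP and density less affected; inactive = any of these conditions unmet.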 Only a selection was taken, and actives are over-represented in it overall.

Experiment: reduced GFP signal of wild-type E. coli, primary screen, bacterial rRNA inhibitor project, GFP/RFP fluorescence, OD600, single point (AID 720706)
Conditions: E. coli WT GFP vs humanized-ribosome RFP mutants, 24 h; GFP signal change (wild-type ribosome): stronger effect = lower value, DMSO median 0, no signal -100; OD600 change: measured here: OD600 growth, DMSO median 0, no signal -100; RFP signal change: measured here: RFP humanized mutant strains, DMSO median 0, no signal -100, concentration not given here

Row | SMILES | GFP signal change (wild-type ribosome) | OD600 change [%] | RFP signal change [%]
1 | CN(Cc1ccccc1)C(=O)CSc1nc2ccccc2[nH]1 | -2.78% (inactive) | 2.36 | -0.812
2 | Cc1cc(C(=O)OCC(=O)N2c3ccccc3NC(=O)C2(C)C)c(C)n1-c1ccccc1 | -9.02% (inactive) | -33.1 | -9.39
3 | CC(C)NC(=O)N(C)C[C@H]1Oc2ccc(NS(C)(=O)=O)cc2C(=O)N(C)C[C@@H]1C | 2.01% (inactive) | 2.51 | -2.3
4 | C[C@H]1CN([C@@H](C)CO)C(=O)c2cc(NC(=O)Nc3ccc4c(c3)OCO4)ccc2O[C@H]1CN(C)S(=O)(=O)c1ccc(F)cc1 | -3.35% (inactive) | -0.035 | 3.46
5 | CC(C)(C)n1ncc2c(=O)n(Cc3ccc(Cl)cc3)cnc21 | 1.17% (inactive) | 1.78 | -4.59
6 | N#CC1=C(N)Oc2n[nH]c(CSc3ccccc3)c2C12C(=O)Nc1ccccc12 (stereo unspecified) | -4.64% (inactive) | -0.706 | 2.2
7 | CC(CC(=O)N1CCN(S(=O)(=O)c2ccccc2)CC1)n1cncn1 (stereo unspecified) | 5.03% (inactive) | 0.845 | -1.68
8 | O=S(=O)(Cc1ccccc1)N1CCCCN2[C@@H](CO)[C@H](c3ccc(-c4ccccc4)cc3)[C@@H]2C1 | -9.68% (inactive) | -41.9 | 18.6
9 | CCS(=O)(=O)Nc1ccc2c(c1)C(=O)N(C)[C@@H]1CC[C@H](CC(=O)N3CCCCC3)O[C@@H]1CO2 | -0.591% (inactive) | -4.1 | -3.67
10 | CO[C@H]1CN(C)C(=O)c2ccc(NC(=O)C3CC3)cc2OC[C@H](C)N(C(=O)CN2CCOCC2)C[C@@H]1C | 2.07% (inactive) | 1.32 | -3.59
11 | O=C(C[C@H]1CC[C@@H]2[C@H](COC[C@H](O)CN2Cc2ccc(Oc3ccccc3)cc2)O1)N1CCN(c2ccccc2)CC1 | -14.8% (inactive) | -41.1 | 19.9
12 | CO[C@@H]1CN(C)C(=O)c2cc(NS(=O)(=O)c3ccccc3)ccc2OC[C@@H](C)N(C(=O)NC(C)C)C[C@@H]1C | 1.8% (inactive) | -5.96 | -2.55
13 | Cc1noc(C)c1NC(=O)Nc1ccc2c(c1)C(=O)N([C@@H](C)CO)C[C@H](C)[C@H](CN(C)CC1CCCCC1)O2 | 2.74% (inactive) | 1.93 | -1.48
14 | COc1ccc(NC(=O)Nc2ccc3c(c2)C(=O)N([C@H](C)CO)C[C@H](C)[C@@H](CN(C)Cc2ccc(C(=O)O)cc2)OCCCC[C@H](C)O3)cc1 | -0.806% (inactive) | -1.43 | -1.16
15 | CC1CCCCC12NC(=O)N(CC(=O)OCC(=O)NCc1ccc(F)cc1)C2=O (stereo unspecified) | -2.84% (inactive) | -0.669 | -1.07
16 | O=C(Cc1ccc(Cl)cc1)NC(=S)Nc1ccccc1O | 6.71% (inactive) | -1.88 | 5.02
17 | COc1ccccc1N1CCN(Cc2ccc(OC)c3ccccc23)CC1 | -21.9% (active) | -8.32 | -3.95
18 | C[C@H](NC(=O)C[C@@H]1C[C@@H]2c3cc(NS(=O)(=O)c4ccc(F)cc4)ccc3O[C@@H]2[C@@H](CO)O1)c1ccccc1 | -27.2% (active) | -16.8 | 2.38
19 | CCc1cccc(NC(=O)CCNS(=O)(=O)c2cccc3nonc23)c1 | -13.3% (inactive) | -12.7 | 18.6

Row | SMILES | GFP signal change (wild-type ribosome) | OD600 change [%] | RFP signal change [%]
20 | COC(=O)c1c(C)oc(C)c1S(=O)(=O)NCc1ccc(Cl)cc1 | -11.3% (inactive) | -4.55 | -0.764
21 | COc1ccc(CNC(=O)C[C@@H]2C=C[C@@H](NC(=O)c3ccc4c(c3)OCO4)[C@@H](CO)O2)cc1 | 3.42% (inactive) | 5.74 | -0.879
22 | CN(C)CCCNC(=O)C[C@H]1CC[C@H]2[C@@H](COC[C@H](O)CN2C(=O)c2ccncc2)O1 | 1.62% (inactive) | 1.82 | -2.93
23 | Cc1[nH]c2ccccc2c1SCC(=O)Nc1nccs1 | -21.9% (active) | -16.9 | -2.17
24 | COc1cccc(C#Cc2ccc([C@@H]3[C@H]4CN(C(=O)Cc5ccccc5)CC(=O)N4[C@H]3CO)cc2)c1 | -5.04% (inactive) | -9.42 | 27.5
25 | CCOC(=O)N1CCN(C(=O)c2ccccc2N(Cc2ccccc2)S(=O)(=O)c2ccc(OC)cc2)CC1 | -25.8% (active) | -20.1 | 0.913
26 | COc1ccc(-c2ccc([C@@H]3[C@@H](CO)N4C(=O)CN(Cc5ccccc5)C[C@@H]34)cc2)cc1 | 0.0065% (inactive) | -2.91 | 0.737
27 | C[C@@H]1CN([C@@H](C)CO)S(=O)(=O)c2ccc(-c3ccc(F)cc3)cc2O[C@H]1CN(C)C(=O)c1ccccc1F | -8.04% (inactive) | -21 | -3.3
28 | Cc1noc(C)c1NC(=O)N(C)C[C@H]1OCCCC[C@@H](C)Oc2ccc(NC(=O)NC(C)C)cc2C(=O)N([C@@H](C)CO)C[C@H]1C | -0.208% (inactive) | -7.75 | -1.31
29 | CCCN(C)C[C@H]1OCCCC[C@@H](C)Oc2ccc(NC(=O)Nc3ccc(F)cc3)cc2C(=O)N([C@@H](C)CO)C[C@H]1C | -3.85% (inactive) | -9.95 | 3.72
30 | O=C(C[n+]1cc(-c2ccc(Cl)c(Cl)c2)n2c1CCC2)c1cccs1 | -50.7% (active) | -21.5 | -14.4
31 | CCOc1ccccc1N1CCN(C(=O)c2ccc3[nH]c(C)c(C)c3c2)CC1 | -34.6% (active) | -17.6 | 7.07
32 | Cc1nc2ccccc2nc1N/N=C/c1ccc(O)cc1O | -17.1% (active) | -1 | 6.07
33 | COc1ccc(CCNC(=O)Cc2ccc(C)cc2)cc1OC | 1.64% (inactive) | 11.3 | -4.01
34 | COc1ccc(Cl)cc1NC(=O)NCC1CCN(Cc2ccccc2F)CC1 | -5.44% (inactive) | -28.5 | 37.7
35 | COc1ccc(CCNC(=O)COC(=O)/C=C/c2cccs2)cc1OC | -13.7% (inactive) | -0.226 | 6.24
36 | COCC#Cc1ccc([C@H]2[C@H](CO)N3CCCCN(Cc4ccncc4)C[C@@H]23)cc1 | -2.93% (inactive) | -2.59 | -5.64
37 | CN1C(CC(=O)Nc2ccc(Br)cc2)c2ccccc2CC1(C)C (stereo unspecified) | -26.3% (active) | -20.9 | -0.455
